# Several values for one entry are separate records, joined by “and”; a condition that tells them apart may be missing. Equal entries are not always repeated. Structures can show the parent of a compound that is named as a salt. In all, about 5,800 compounds went through this assay and about 620 (11%) showed activity. For the sample, actives were picked, then their nearest neighbours and some compounds at random. Values without a mark were called inactive.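 The calls were made as follows: active = score above a cut-off or among the top three wells of a plate; in these data no inactive exceeds 0.85.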
# Tested on: primary human hepatic stellate cells (donor 1)
# Assay: scaled lipid accumulation score (0 = DMSO-like, 1 = nortriptyline-like); higher = stronger HSC inactivation (lipid re-accumulation), active = hit call of the paper
# Details: 48 h
# [1] = library stock concentration: 3.33 mM
# [2] = library stock concentration: 10 mM
# [3] = library stock concentration: 1 mM
# [4] = library stock concentration: 80 uM
# [5] = library stock concentration: 400 uM
# [6] = library stock concentration: 2 mM
smiles,measurement,setting,value
Cc1ccc2nc(NC(=O)CSc3nc4c(c(=O)n3-c3ccccc3)SCC4)sc2c1,scaled lipid accumulation score,[1],≤ 0
same,scaled lipid accumulation score,[2],0.76
COc1ccc(CNc2nc(N(CCO)CCO)nc3c2ncn3C(C)C)cc1 [Cdk2 Inhibitor III],scaled lipid accumulation score,[1],0.067
CCCCCCCC/C=C\CCCCCCCCCCCCCC(=O)NCCS(=O)(=O)O [N-Nervonoyl Taurine],scaled lipid accumulation score,[3],0.028
CCCCC[C@H](O)/C=C/[C@H]1CC[C@@H](O)[C@@H]1CCCCCCC(=O)O [11-deoxy Prostaglandin F1.beta.],scaled lipid accumulation score,[3],≤ 0
CCCCCCCCCC(=O)CC(=O)N[C@H]1CCOC1=O [N-3-oxo-dodecanoyl-L-Homoserine lactone],scaled lipid accumulation score,[3],0.017
COc1cc2ncc(-c3ccccc3)nc2cc1OC [Tyrphostin AG 1296],scaled lipid accumulation score,[1],≤ -0.009
same,scaled lipid accumulation score,[2],≤ 0
COc1cc2ncc(-c3ccccc3)nc2cc1OC,scaled lipid accumulation score,[1],≤ 0
same,scaled lipid accumulation score,library stock concentration: 18.8 mM,0.096
COc1cc2c(cc1OC)-c1cc3nc4ccccc4nc3n1C(C)(C)C2,scaled lipid accumulation score,[2],0.923 (active)
CN(CCO)CC(O)Cn1cnc2c1c(=O)n(C)c(=O)n2C (stereo not given),scaled lipid accumulation score,[2],≤ 0
c1([C@]2(C(=O)OC)c3c(c4c(cccc4)[nH]3)CN(CC5C2)CC(CC)=C5)cc6c(N(C)[C@]7([H])[C@]6(CC8)[C@]([H])(N89)[C@@](CC)(C=CC9)[C@@H](OC(=O)C)[C@]7(O)C(=O)OC)cc1OC.C(=O)(O)[C@H](O)[C@@H](O)C(=O)O.C(=O)(O)[C@H](O) (stereo not given in full) [Vinorelbine Tartrate],scaled lipid accumulation score,[1],1.26 (active)
same,scaled lipid accumulation score,[2],0.863 (active)
CCC1=C[C@@H]2CN(C1)Cc1c([nH]c3ccccc13)[C@@](C(=O)OC)(c1cc3c(cc1OC)N(C)[C@H]1[C@@](O)(C(=O)OC)[C@H](OC(C)=O)[C@]4(CC)C=CCN5CC[C@]31[C@@H]54)C2 [Vinorelbine],scaled lipid accumulation score,library stock concentration: 2.6 mM,0.75
CCC1=C[C@H]2CN(C1)Cc1c([nH]c3ccccc13)[C@@](C(=O)OC)(c1cc3c(cc1OC)N(C)[C@H]1[C@@](O)(C(=O)OC)[C@H](OC(C)=O)[C@]4(CC)C=CCN5CC[C@]31[C@@H]54)C2.O=C(O)C(O)C(O)C(=O)O,scaled lipid accumulation score,[2],1.52 (active)
COc1ccc2c(c1)c(CC(=O)O)c(C)n2Cc1ccc(Cl)cc1 [1-(4-Chlorobenzyl)-5-methoxy-2-methylindole-3-acetic acid],scaled lipid accumulation score,[2],0.078
Cc1cccc(C#Cc2ccccc2)n1 [6-Methyl-2-(phenylethynyl)pyridine hydrochloride],scaled lipid accumulation score,[2],≤ -0.034
Cc1cccc(C#Cc2ccccc2)n1,scaled lipid accumulation score,[1],≤ 0
same,scaled lipid accumulation score,[2],0.052
NS(=O)(=O)C#Cc1ccccc1 [Pifithrin->m],scaled lipid accumulation score,[2],1.46 (active)
Cc1cccc(C#Cc2ccccc2)n1 [MPEP hydrochloride],scaled lipid accumulation score,[2],0.053
Nc1ccccc1S(N)(=O)=O [2-Aminobenzenesulfonamide],scaled lipid accumulation score,,≤ 0
NS(=O)(=O)C#Cc1ccccc1 [Pifithrin-mu],scaled lipid accumulation score,[2],1.02 (active)
FC(F)(F)c1ccc(/C=C\c2cc(Cl)cc(Cl)c2)cc1,scaled lipid accumulation score,[3],≤ 0
CCCCC/C=C\C/C=C\C/C=C\C/C=C\CCCC(=O)C(F)(F)F [Arachidonyl Trifluoromethyl Ketone],scaled lipid accumulation score,[3],≤ 0
CCCCCCCCCCCC#CC#CC#CC#CC(=O)O [Eicosatetraynoic Acid],scaled lipid accumulation score,[3],≤ 0
COc1cc(OC)c(/C=C/S(=O)(=O)Cc2ccc(OC)c(NCC(=O)O)c2)c(OC)c1,scaled lipid accumulation score,[4],≤ -0.016
same,scaled lipid accumulation score,[5],≤ -0.016
same,scaled lipid accumulation score,[6],0.096
same,scaled lipid accumulation score,[1],0.068
same,scaled lipid accumulation score,[2],0.138 and 0.063
CC(C)NCC(O)COc1ccc(CC(N)=O)cc1 (racemic) [(RS)-Atenolol],scaled lipid accumulation score,[2],0.043
COc1ccc2c(c1)C(=O)N(CCc1ccc(S(=O)(=O)NC(=O)NC3CCCCC3)cc1)C(=O)C2(C)C [Gliquidone],scaled lipid accumulation score,,≤ 0
CN1CCC(NC(=O)C2=CC(=C3C(O)=CC(=O)C=C3Oc3ccc([N+](=O)[O-])cc3)ON2)CC1,scaled lipid accumulation score,[2],0.976 (active)
CN1CCC(NC(=O)c2cc(-c3c(O)cc(O)cc3Oc3ccc([N+](=O)[O-])cc3)on2)CC1,scaled lipid accumulation score,[1],0.756
CCCCCC=CCC=CCC=CCC=CCCCC(=O)OCC(O)CO (stereo not given) [1-Arachidonoyl Glycerol],scaled lipid accumulation score,[3],0.012
CCCCC/C=C\C[C@H](O)/C=C/C=C\C/C=C\CCCC(=O)O,scaled lipid accumulation score,library stock concentration: 100 uM,≤ -0.021
Cc1cc2c(OCC(CNC(C)(C)C)OC(=O)c3ccccc3)cccc2[nH]1 (stereo not given) [Bopindolol malonate],scaled lipid accumulation score,library stock concentration: 5.3 mM,≤ -0.006
COc1ccc(/C=C\c2cc(OC)c(OC)c(OC)c2)cc1O [Combrestatin A4],scaled lipid accumulation score,[3],0.237 (active)
COc1cc(/C=C/C(=O)O)ccc1O [Ferulic acid],scaled lipid accumulation score,[2],≤ 0
COc1cc(/C=C/C(=O)O)ccc1O [Ferulic Acid],scaled lipid accumulation score,[1],≤ 0
same,scaled lipid accumulation score,[2],≤ 0
COc1cc(/C=C/C(N)=O)cc(OC)c1OC,scaled lipid accumulation score,[2],0.006
Nc1[nH]nc2nc3ccccc3nc12,scaled lipid accumulation score,[2],≤ -0.006
CC(C)[C@H](N)C(=O)OCC(CO)OCn1cnc2c(=O)[nH]c(N)nc21 (stereo not given in full) [Valganciclovir HCl],scaled lipid accumulation score,[1],≤ 0
same,scaled lipid accumulation score,[2],0.028
COC(=O)C(Cc1ccc(OCCn2c(=O)sc3cc(C(=O)c4ccccc4)ccc32)cc1)C(=O)OC,scaled lipid accumulation score,[2],≤ 0
CCCCN(CC)c1nc(C)nc2c1c(C)cn2-c1c(C)cc(C)cc1C,scaled lipid accumulation score,[2],0.047
"Cc1ccc(NC(=O)c2ccc(CN3CCN(C)CC3)cc2)cc1Nc1nc(-c2cccnc2)cs1 [Masitinib (AB1010, Masivet) (10 mM)]",scaled lipid accumulation score,[2],0.755
"Cc1ccc(NC(=O)c2ccc(CN3CCN(C)CC3)cc2)cc1Nc1nc(-c2cccnc2)cs1 [Masitinib (AB1010, Masivet) (2 mM)]",scaled lipid accumulation score,[6],1.37 (active)
Cc1ccc(NC(=O)c2ccc(CN3CCN(C)CC3)cc2)cc1Nc1nc(-c2cccnc2)cs1 [Masitinib] [listing 1 of 2 here],scaled lipid accumulation score,[2],1.07 (active)
Cc1ccc(NC(=O)c2ccc(CN3CCN(C)CC3)cc2)cc1Nc1nc(-c2cccnc2)cs1 [Masitinib] [listing 2 of 2 here],scaled lipid accumulation score,[4],≤ -0.009
same,scaled lipid accumulation score,[5],0.153
same,scaled lipid accumulation score,[6],0.121
Cc1ccc(NC(=O)c2ccc(CN3CCN(C)CC3)cc2)cc1Nc1nc(-c2cccnc2)cs1 [Masitinib (AB1010)],scaled lipid accumulation score,[1],1.13 (active)
same,scaled lipid accumulation score,[2],0.856 (active)
"Cc1ccc(NC(=O)c2ccc(CN3CCN(C)CC3)cc2)cc1Nc1nc(-c2cccnc2)cs1 [Masitinib (AB1010, Masivet) (0.4 mM)]",scaled lipid accumulation score,[5],0.487
Cc1cc(C)c(-c2csc(NC(=O)c3ccccc3)n2)c(C)c1,scaled lipid accumulation score,[1],≤ -0.009
same,scaled lipid accumulation score,[2],0.033
Cc1ccc(-c2csc(NC(=O)c3ccccc3)n2)c(C)c1,scaled lipid accumulation score,[1],≤ -0.009
same,scaled lipid accumulation score,[2],≤ 0
CCCCCCCCCCCCCCCC(=O)C1=C(O)[C@@H](CO)OC1=O,scaled lipid accumulation score,library stock concentration: 13.6 mM,≤ -0.012
CC1(C)[C@H]2CC[C@]1(CS(=O)(=O)O)C(=O)C2=Cc1ccc(C=C2C(=O)[C@@]3(CS(=O)(=O)O)CC[C@@H]2C3(C)C)cc1,scaled lipid accumulation score,[2],≤ 0
O=C1NC(=O)/C(=C\c2cccc(C(F)(F)F)c2)S1 [PIM12 kinase inhibitor V],scaled lipid accumulation score,[4],≤ -0.001
same,scaled lipid accumulation score,[5],≤ -0.001
same,scaled lipid accumulation score,[6],≤ -0.001
same,scaled lipid accumulation score,[2],0.011
"CCCCCC(=O)CC[C@@H]1[C@@H](CCCCCCC(=O)O)[C@@H](O)C[C@H]1O [13,14-dihydro-15-keto Prostaglandin F1.alpha.]",scaled lipid accumulation score,[3],≤ 0
O=[N+]([O-])c1cc(Cl)ccc1S(=O)(=O)N1CCN(Cc2ccccc2)CC1,scaled lipid accumulation score,[2],0.048
CN(C)c1cnccn1,scaled lipid accumulation score,[2],≤ 0
CCCCC[C@](C)(O)/C=C/[C@H]1[C@H](O)CC(=O)[C@@H]1C/C=C\CCCC(=O)O [15(S)-15-methyl Prostaglandin E2],scaled lipid accumulation score,[3],≤ 0
CCc1cc2c(cc1N1CCC(N3CCOCC3)CC1)C(C)(C)c1[nH]c3cc(C#N)ccc3c1C2=O [listing 1 of 2 here],scaled lipid accumulation score,[4],≤ -0.016
same,scaled lipid accumulation score,[5],≤ -0.016
same,scaled lipid accumulation score,[6],0.126
N#Cc1ccc2[nH]c(O)c(-c3ccc(CN4CCOCC4)cn3)c2c1,scaled lipid accumulation score,[1],0.477
same,scaled lipid accumulation score,[2],0.769
CCc1cc2c(cc1N1CCC(N3CCOCC3)CC1)C(C)(C)c1[nH]c3cc(C#N)ccc3c1C2=O [listing 2 of 2 here],scaled lipid accumulation score,[2],1.17 (active)
CC#CCOC(=O)C1=CCCN(C)C1 [Arecaidine but-2-ynyl ester tosylate],scaled lipid accumulation score,[2],≤ 0
CCOC(=O)[C@H](CCc1ccccc1)N[C@@H](C)C(=O)N1Cc2cc(OC)c(OC)cc2C[C@H]1C(=O)O [Moexipril hydrochloride],scaled lipid accumulation score,[2],0.011
CCOC(=O)[C@H](CCc1ccccc1)N[C@@H](C)C(=O)N1Cc2cc(OC)c(OC)cc2C[C@H]1C(=O)O [Moexipril HCl],scaled lipid accumulation score,[1],≤ 0
same,scaled lipid accumulation score,[2],≤ 0
CO[C@H]1C[C@H](O[C@H]2[C@H](C)[C@@H](O[C@@H]3O[C@H](C)C[C@H](N(C)C)[C@H]3O)[C@@H](C)C[C@@]3(CO3)C(=O)[C@H](C)[C@@H](O)[C@@H](C)[C@@H](C)OC(=O)[C@@H]2C)O[C@@H](C)[C@@H]1O [Oleandomycin phosphate],scaled lipid accumulation score,,≤ 0
same,scaled lipid accumulation score,[2],≤ 0
CCCCCCCCCCCCCCCCOC[C@H](COP(=O)([O-])OCC[N+](C)(C)C)SC(=O)CCCCCC [Heptanoyl thio-PC],scaled lipid accumulation score,[3],0.071

# From the supplement of paper PMC9135407
